Laboratory results as given in the supplement of paper PMC6555819.

Assays:
Test in all cases: PBM binding z-score (relative to random genomic background probes); higher = stronger binding; sequences stand for … in GC…GCGATTGACAGCGTAGAATGAAGG
[1] = test system: FXR:RXRa (NR concentration 270 nM, RXRa partner concentration 90 nM)
How it was run: (§1)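 Antibodies against each partner of ligand-free nuclear receptor dimers (one per run) detected binding on custom Agilent 4×180K protein-binding microarrays after 1 h incubation. The double-stranded probes had 34-nt variable regions carrying direct-repeat seeds, single-nucleotide variants, half-site ablations and random human genomic background sequences. Binding z-scores, from regression-normalized fluorescence, use the random background probes as reference.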

[2] = test system: LXRa:RXRa (NR concentration 270 nM, RXRa partner concentration 90 nM)
How it was run: as §1

[3] = test system: LXRa homodimer (NR concentration 270 nM)
How it was run: as §1

[4] = test system: LXRb:RXRa (NR concentration 270 nM, RXRa partner concentration 90 nM)
How it was run: as §1

[5] = test system: LXRb homodimer (NR concentration 270 nM)
How it was run: as §1

[6] = test system: PPARa:RXRa (NR concentration 270 nM, RXRa partner concentration 90 nM)
How it was run: as §1

[7] = test system: PPARg:RXRa (NR concentration 180 nM, RXRa partner concentration 90 nM)
How it was run: as §1

[8] = test system: PPARg:RXRa 270nM:90nM, anti-RXR (NR concentration 270 nM, RXRa partner concentration 90 nM)
How it was run: as §1

[9] = test system: PPARg:RXRa 30nM:10nM, anti-RXR (NR concentration 30 nM, RXRa partner concentration 10 nM)
How it was run: as §1

[10] = test system: PPARg:RXRa 90nM:30nM, anti-RXR (NR concentration 90 nM, RXRa partner concentration 30 nM)
How it was run: as §1

[11] = test system: PPARg:RXRa DBDmut IVT, anti-RXR (DBD mutation: RXRa K156A/R161A, NR concentration 270 nM, RXRa partner concentration 90 nM)
How it was run: as §1

[12] = test system: PPARg:RXRa IVT, anti-PPARg (NR concentration 270 nM, RXRa partner concentration 90 nM)
How it was run: as §1

[13] = test system: PPARg DBDmut:RXRa IVT, anti-PPARg (DBD mutation: PPARg1 K132A/R137A, NR concentration 270 nM, RXRa partner concentration 90 nM)
How it was run: as §1

[14] = test system: PPARg DBDmut IVT, anti-PPARg (DBD mutation: PPARg1 K132A/R137A, NR concentration 270 nM)
How it was run: as §1

[15] = test system: PPARg homodimer (NR concentration 180 nM)
How it was run: as §1

[16] = test system: PXR:RXRa (NR concentration 270 nM, RXRa partner concentration 90 nM)
How it was run: as §1

[17] = test system: PXR homodimer (NR concentration 270 nM)
How it was run: as §1

[18] = test system: RARa:RXR (NR concentration 270 nM, RXRa partner concentration 90 nM)
How it was run: as §1

[19] = test system: RARa homodimer (NR concentration 270 nM)
How it was run: as §1

[20] = test system: RARb:RXRa (NR concentration 270 nM, RXRa partner concentration 90 nM)
How it was run: as §1

Sequence	PBM binding z-score [1]	PBM binding z-score [2]	PBM binding z-score [3]	PBM binding z-score [4]	PBM binding z-score [5]	PBM binding z-score [6]	PBM binding z-score [7]	PBM binding z-score [8]	PBM binding z-score [9]	PBM binding z-score [10]	PBM binding z-score [11]	PBM binding z-score [12]	PBM binding z-score [13]	PBM binding z-score [14]	PBM binding z-score [15]	PBM binding z-score [16]	PBM binding z-score [17]	PBM binding z-score [18]	PBM binding z-score [19]	PBM binding z-score [20]
TCTAGTTGGTCACGCAGGTCACACACGACGGGTA	1.94	1.98	1.08	2.09	0.279	2.87	2.09	2.99	3.37	2.92	2.32	3.48	0.238	1.23	1.91	2.72	0.544	3.15	1.14	3.05
GCTATTACTTGAAAGGGCAACCGAATGATTCTCG	0.128	0.738	0.277	0.831	0.248	1	0.583	0.184	0.177	0.0562	0.661	0.239	-0.509	0.326	0.811	0.499	-0.0796	0.627	0.826	2.17
AGTCAAAGTTCAGGACGAGGTTACGTAAAGCACG	4.83	4.65	2.06	2.7	0.273	3.73	5.02	4.89	2.32	4.2	-0.0298	2.22	0.501	0.266	2.73	4.73	2.59	4.38	1.13	4.46
TATACAGGGTCACAGGCCAGAGTACGAATGTCGA	7.56	5.94	2.06	4.84	2.2	6.06	8.05	6.76	3.77	5.75	2.88	5.43	2.95	3.73	3.45	4.32	0.522	5.21	1.31	4.8
CCAGACAGGTGAATGGTAACTCAGTCTGGTACGC	-0.448	-0.493	-0.271	-0.246	-0.723	0.129	0.419	0.128	-0.647	-0.216	0.897	0.735	-0.452	-0.717	0.288	-0.4	-0.302	-0.379	-0.0506	0.381
ACAGACAGGTGAGTGAAGGTAACTCACCTGGACG	0.567	0.338	-0.604	-0.347	-0.328	0.358	0.593	0.216	0.0231	-0.144	0.281	1.01	0.307	0.131	-0.03	-0.17	-0.14	0.495	-0.345	0.553
ACTAGCAGGCCAAGGGTCACTCAGGATTAGTCCG	2.7	2.61	0.0255	2.69	-0.237	4.39	7.87	7.62	6.72	8.16	1.05	3.72	-0.273	-0.162	4.08	3.21	-0.196	4.33	0.739	3.59
AGAATGAGGTTCTTAAGATCAGGGAATTGCGGTC	-0.335	-0.575	-0.571	-0.551	-0.54	-0.0387	0.197	-0.0485	-0.306	0.0331	0.324	0.283	0.378	-0.225	-0.0988	-0.118	-0.179	-0.0748	-0.832	0.0675
GATACAGGGTCAAGGCAAGAGTACGCGTATTGAT	6.93	4.47	0.251	3.95	0.189	6.03	6.09	5.4	2.18	4.16	2.89	4.14	1.59	0.74	2.69	3.78	0.428	4.61	1.12	4.62
CCTATTAGTTGAGCATAAGGGCAACCGAAGCTCG	0.0961	-0.117	0.193	-0.0125	0.346	0.124	0.333	0.305	-0.0457	0.368	-0.00699	0.0681	-0.0638	0.243	1.36	0.18	0.549	0.348	1.39	1.1
GCTTACGGGTCAAAGGTTATTGCATGAATAGAAT	7.79	5.75	1.09	5.81	0.701	6.84	11.3	9.3	8.78	10.8	4.96	5.79	2.15	2.94	3.22	6.21	0.728	8.16	1	4.49
CGAACTAGGTCATCCAGGACAGAGAATACATTGA	4.18	2.74	0.462	2.08	0.0984	4.79	7.72	6.45	3.83	5.81	8.15	8.34	2.22	1.68	1.64	1.97	1.05	2.45	0.545	3.79
TCTTGGAGATCAACAGGAGGTTAAGAAAGATCGA	0.373	1.25	-0.0581	0.942	-0.782	1.44	0.02	1.23	2.38	1.62	0.986	0.364	0.0727	0.526	-0.163	1.09	-0.208	1.41	-0.417	0.374
TTGAGTAGGTTAGTCGGGGCATTCAGCCAACATA	0.205	0.325	0.413	0.932	0.285	1.11	0.307	0.997	0.398	0.742	3.52	3.36	0.385	0.257	0.88	0.618	0.715	0.545	0.987	0.733
CAAACTACGTCAAAGGTCAAAGTCGAGCCAACCA	5.96	6.21	4.83	5.68	2.75	6.18	8.64	7.97	6.79	8.59	0.954	3.98	7.78	3.09	4.03	5.6	1.77	6.64	2.88	4.73
TCTGCTAGGTCAGTTGGTCACCTAACGAGCTGCC	1.06	0.728	-0.345	0.685	0.632	1.69	1.03	2.1	1.38	1.75	2.8	3.77	1.37	0.817	0.461	0.216	-0.932	0.734	-1.21	3.44
ATATGTAGGTTACATCCGGTTCATTCAGGCTATG	1	4.13	1.07	2.07	0.614	3.53	5.17	4.39	2.2	3.81	7.75	7.32	3.76	2.01	1.08	3.66	5.68	1.55	0.415	1.22
TCAATTAGTTGATTAGGGCAACCGAAACAGCGGA	0.579	0.188	-0.056	0.445	-0.277	0.882	0.217	1.6	3.41	2.45	2.01	1.32	0.608	0.646	-0.173	0.326	0.219	0.567	0.493	0.665
TCGAGTAGGTTAGGGGCGTTCAGAATGGCGTCGA	0.341	0.362	-0.22	0.565	-0.227	0.892	0.197	1.54	0.846	1.56	1.69	1.26	0.15	-0.777	0.542	0.471	0.0132	0.223	-0.263	0.552
CCTATTTGGTCAAGGTCACACACGCTATAGGTAC	4.34	4.04	2.64	4.09	1.47	4.33	3.07	3.58	1.55	2.5	2.33	3.67	1.27	1.25	3.05	4.1	2.06	4.39	2.51	4.3
ATCGAAATGTCGACGAGGTGAGTATACACCGTTT	-0.0573	-0.263	-0.442	-0.0135	-0.0075	0.206	0.897	-0.108	0.151	-0.0963	-0.343	0.676	0.668	0.692	-0.253	-0.067	0.0399	0.312	-0.025	0.403
ACTAGGAGGCCAAGTTTGGGTCACTCAAACAAAG	0.516	0.308	-0.0463	0.967	-0.287	1.36	0.296	0.511	-0.488	-0.0404	1.22	1.95	-0.886	-1.06	1.15	1.22	0.347	1.83	0.176	2.43
AATACAGGGTCATCGTAGGCCGGAGTACGCACAG	6.87	6.14	2.19	4.53	1.37	5.62	6.36	5.92	2.34	4.59	2.7	4.02	1.63	1.58	2.22	4.4	0.419	4.74	0.979	4.17
AGAATGAGGTTATACGTACATCAGGGAAGAAAGT	2.3	2.05	0.00405	1.58	0.14	3.24	2.46	2.42	0.777	1.66	2.47	2.41	1.28	1.19	0.736	1.28	0.643	1.82	0.483	1.5
ATCTCTAGGTAAAGTTCAGTGATAGATCGATAGA	1.49	1.95	1.88	1.14	1.34	2.39	3.59	4.16	2.3	3.88	2.28	2.44	1.4	1.48	1.9	1.92	1.96	1.35	1.69	2.71
CCTAGTTGGTCAGGAGGGCACACACCGGATATGA	0.184	0.335	0.0656	0.24	-0.0952	0.641	0.988	0.912	0.0866	0.594	0.374	1.62	-0.178	-0.301	1.22	0.369	0.17	0.233	0.714	1.71
